Screening data as filed in PubChem.
Shown are actives, neighbours in structure and some others; about 14% of the full set was active somewhere.
HCMV antiviral: blocks human cytomegalovirus replication; HFF cells, HCMV-luciferase reporter, 72 h; active compounds read low; activity change, negative = inhibition, % at 57.5 µM; hit rate 4.5% among 410,000; in the data active = activity change below about -60%; inconclusive = no clear call, values can overlap the other calls; inactive = above about -39%
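Cell-based, HFFs, 1000 cells/well, 16 h 37C; cpds in DMSO + HCMV-luc, MOI 1 PFU/cell; 72 h 37C; OneGlo luminescence after 5 min RT; norm. to buffer vs Salinomycin 10uM.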
MARV entry inh: Marburg virus entry inhibition; hit rate 1.8% among 300,000; Marburg virus pseudotyped entry inhibition, cell reporter; Potency, µM (series often up to 37.8 µM), for inactives: top-dose activity change, negative = inhibition, usual class: inhibitors; calls by dose curve; tested in HEK293 cells; also: potency is read from the fitted curve at half-maximal effect
LASV entry inh: inhibitors of Lassa virus binding or cell entry; Lassa virus pseudotype entry inhibition, cell reporter; hit rate 1.2% among 300,000; Potency, µM (doses to about 37.9 µM), for the others: at the highest dose activity change, negative = inhibition, hits mostly inhibitors; AID 540256; calls by dose curve; tested in HEK293 cells; also: potency is read from the fitted curve at half-maximal effect; nearly all actives have a fitted effect of over 50% in size
Pf growth 96h: inhibits malaria parasite growth, 96 h; P. falciparum luciferase reporter growth, 96 h; Potency, µM (doses to about 28.7 µM), inactives show top-dose activity change, negative = inhibition, usual class: inhibitors; hit rate 6.9% among 320,000; AID 504834; also: potency is read from the fitted curve at half-maximal effect
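Readout is luminescence from an integrated firefly luciferase in P. falciparum. Red cells, 2% hematocrit and 0.05% parasitemia final, were cultured with compound through two parasite generations (96 hours) at 37 C, 5% CO2.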
HCV inh: inhibitors of hepatitis C virus infection. Huh7.5.1 HCVcc-Cre infection, luciferase reporter, 44 h. Potency, µM (titrated, usually from 41.8 µM), for the others: at the highest dose activity change, negative = inhibition, actives largely listed as inhibitors. hit rate 3.4% among 340,000. AID 651820; also: potency is read from the fitted curve at half-maximal effect
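After 44 h co-culture of compound, cells and HCVcc-Cre (~0.5 moi), substrate is added for 15 min at room temperature and luciferase measured over 15 sec. Cells were seeded at 1,000/well and pre-cultured 4 h.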
Pf growth 48h: P. falciparum growth inhibition at 48 hours (one generation) | P. falciparum luciferase growth in erythrocytes, 48 h | Potency, µM (series often up to 28.7 µM), inactives show at the top dose activity change, negative = inhibition, hits mostly inhibitors | hit rate 5.9% among 310,000 | AID 504832; also: potency is read from the fitted curve at half-maximal effect
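Growth was read as firefly luciferase luminescence after a 48 h, 37 C, 5% CO2 exposure of compounds to reporter-bearing P. falciparum cultures (0.1% parasitemia, 2% hematocrit final) in Albumax-supplemented RPMI 1640.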
The depositor's hits bear a star; ? = inconclusive; · = no result given; + = active, no number; [ ] = remark or other dose. Unless noted, calls follow the shape of the dose curve; as a rule, active = well fitted inhibition curve with a large enough effect; inconclusive = small, poorly fitted or top-dose-only effect, or another doubt; inactive = no such curve, though single readings can be large or run the other way. % is scaled to controls: 0 for no effect and ±100 for the full control effect.

SMILES | HCMV antiviral | MARV entry inh | LASV entry inh | Pf growth 96h | HCV inh | Pf growth 48h
CCN(CC)CCNC(=O)c1cn(CC)c2cc(N3CCN(C(=O)c4ccco4)CC3)c(F)cc2c1=O | 16 | · | · | -24% | -9% | -18%
CCCc1ccc(C(=O)O/N=C(\N)c2ccccn2)cc1 | -70* | 11µM* | 1.4µM* | ? | 1% | -65%
Fc1cccc(F)c1-n1c(CN2CCCCC2)csc1=S | -68* | 6.3µM* | -13%[46.1 µM] | 12µM* | ? | ?
Fc1ccc(NC(=S)NCCc2ccc(Cl)cc2)cc1 | -69* | ? | 20% | -10% | 8% | -26%
COC(=O)C1=CN(c2ccc(Oc3ccccc3)cc2)C(N)=C(C#N)C1c1ccccc1 (stereo not drawn) | 11 | · | · | · | · | ·
O=C(CSc1nnc(NC(=O)c2ccc3c(c2)OCO3)s1)NCc1ccco1 | 14 | 7.1µM* | ? | 452% | 18% | 340%
Cc1cc(N/N=C/c2ccc(N(C)C)cc2)nc(NCc2ccccc2)n1 | -18 | · | · | ? | ? | ?
CCN(CC)S(=O)(=O)c1cccc(NC(=O)C(=O)c2c(-c3ccccc3)cc3ccccn23)c1 | -75* | ? | -20% | 7.4µM* | ? | ·
COCCOC(=O)C1=C(C)NC(SCC(=O)NC(C)(C)C)=C(C#N)C1c1ccco1 (stereo not drawn) | -32 | 8% | -28% | · | -10% | ?
COc1ccc(CCN2CCCC(CN(C)Cc3cc(OC)c(OC)c(OC)c3)C2)cc1 (stereo not drawn) | 26 | ? | ? | ? | ? | ?
CCCN(CCC)S(=O)(=O)c1cccc(-c2csc(C)n2)c1 | ? | ? | 0% | ? | -2% | 10µM*
Cc1ccc(S(=O)(=O)N(CC(=O)NCCC2=CCCCC2)Cc2ccccc2F)cc1 | -21 | ? | ? | 12µM* | ? | ?
CCOC(=O)N1CCN(Cc2nc3cc(NC(=O)CC(C)C)ccc3n2C(C)C)CC1 | -95* | ? | -25%[46.1 µM] | · | · | ·
CC(=O)N(CCC(c1ccco1)C(C)C)Cc1ccc(Cl)cc1 (stereo not drawn) | -36 | -25%[46.1 µM] | 10µM* | ? | 7% | ?
CCc1ccc(CC(=S)N2CCOCC2)cc1 | 4 | · | · | ? | 4% | 26%
CCN(CC)S(=O)(=O)c1ccc(N2CCN(C)CC2)c(NC(=O)Nc2ccc(C)cc2)c1 | 19 | ? | 28% | ? | -13% | 9.3µM*
COc1ccc(-c2noc(-c3ccco3)n2)cc1OC | 130 | -20% | ? | ? | 11µM* | 199%
CCN(CC)CCOCCOC(=O)C(CC)(CC)c1ccccc1 | 17 | -71% | ? | 0% | -9% | -7%
O=C(NCc1ccccc1)c1nc(-c2ccc(Cl)cc2)n2c1CCCCC2 | -15 | · | ? | · | · | ·
Cc1ccc(N(CC(=O)NCCc2ccc(Cl)cc2)S(=O)(=O)c2c(C)noc2C)cc1 | -30 | ? | -6%[46.1 µM] | 2.3µM* | -8% | -5%
CC(C)C(=O)Nc1cccc(C(=O)Nc2ccc(S(=O)(=O)N3CCOCC3)cc2)c1 | -21 | -11% | ? | 10µM* | -29% | -11%
CCOC(=O)C1=CCC2c3c(c4ccccc4n3C)C(=O)C1N2C(=O)OC(C)(C)C (stereo not drawn) | -5 | · | · | ? | 23% | 8.3µM*
Cc1ccc(C)c(Cn2c3ccccc3c3cnn(CC(=O)NCCCc4ccccc4)c(=O)c32)c1 | -3 | ? | 3%[46.1 µM] | · | · | ·
COc1ccc(-n2ncc(C(=O)Nc3ccc4c(c3)OCCO4)c2C2CCN(C(=O)OC(C)(C)C)CC2)cc1 | + | · | ? | · | · | ·
CCOc1ccc2ccccc2c1/C=N/n1cncn1 | -13 | 3% | 0% | 0% | 11µM* | -13%
SMILES | HCMV antiviral | MARV entry inh | LASV entry inh | Pf growth 96h | HCV inh | Pf growth 48h
CCOc1ccccc1-n1c(SCC(=O)Nc2ccc(CC)cc2)nc2n[nH]c(C)c2c1=N | · | ? | 10µM* | ? | -9% | ?
CC1CN(c2ccccn2)C(C)CN1C(=S)Nc1ccccc1 (stereo not drawn) | 13 | 3% | -16% | · | -5% | ·
CC1CN(C(=O)CCC(=O)Nc2cc(F)ccc2F)c2ccccc2S1 (stereo not drawn) | -78* | · | -3%[46.1 µM] | · | · | ·
COCCN(C(=O)COC(=O)C(c1ccccc1)c1ccccc1)c1c(N)n(Cc2ccccc2)c(=O)[nH]c1=O | 14 | -19% | 0% | 7.4µM* | -16% | 10µM*
Cc1ccnc(NS(=O)(=O)c2ccc(NC(=O)c3cccc(Cl)c3)cc2)n1 | 2 | · | · | · | · | ·
O=c1oc2ccccc2c(Cl)c1CN1CCCCC1 | -64* | · | · | 3% | ? | -8%
CCOC(=O)Cc1nn(C)c(=O)c2ccccc12 | 44 | -7% | 23% | 5.2µM* | 22% | 9%
CCn1cc(S(=O)(=O)c2ccc(Cl)cc2)c(=O)c2cc(F)c(N3CCOCC3)cc21 | 5 | · | 0%[46.1 µM] | · | · | ·
CC1CCN(CC(=O)Nc2ccc(C(=O)N3CCCCC3)cc2)CC1 | -22 | -3% | 1% | 3.3µM* | 20% | 0%
OCC1CCCCN1CC(O)COC(c1ccc(F)cc1)c1ccc(F)cc1 (stereo not drawn) | -19 | · | · | ? | ? | 9.3µM*
CCOC(=O)N1CCN(Cc2nc3cc(NC(=O)CC(C)C)ccc3n2C)CC1 | 34 | · | · | ? | 11% | ?
CCN(CC(=O)Nc1ccc(NC(C)=O)cc1)C(=O)/C=C/c1cn(Cc2ccccc2)nc1-c1cccnc1 | -14 | -23%[46.1 µM] | ? | 10µM* | -4% | ?
Cc1ccc(CCNS(=O)(=O)c2cc3c(cc2C)NC(=O)CO3)cc1 | -1 | · | · | 53% | -28% | -7%
CCN(CC1CCCN(CCc2cccc(F)c2)C1)C(=O)c1cc(C)oc1C (stereo not drawn) | -15 | · | · | 5.2µM* | ? | ?
O=C(Cn1cnc2c(cnn2-c2ccccc2)c1=O)N1CCCc2ccccc21 | ? | 7.3µM* | ? | 10% | ? | -9%
COc1ccc(NC(=O)Cn2c(CCC(=O)O)ccc2-c2ccccc2)cc1Cl | 13 | -3%[46.1 µM] | ? | · | · | ·
CCc1ccccc1OCC(=O)Nc1nc(-c2cccnc2)cs1 | -65* | ? | -24% | 4.1µM* | ? | 4.1µM*
COc1ccc(CCNC(=O)c2ccc3ccccc3n2)cc1OC | -25 | ? | ? | -16% | ? | 0%
